# Values without a mark were called inactive. Inconclusive results are not listed. Entries that show only a call come without a potency. The source made the active and inactive calls. Unless noted, calls follow the shape of the dose curve; as a rule, active = well fitted curve in the direction sought with a large enough effect in the repeat runs; inconclusive = weak or mixed curves; inactive = no such curve, though single readings can be large; an effect the other way counts as inactive or inconclusive.
# Columns and labels:
# [1] = qHTS assay to identify small molecule antagonists of the estrogen receptor alpha (ER-alpha) signaling pathway using the BG1 cell line in the presence of 0.1 nM 17-beta-estradiol - cell viability counter screen (AID 1259241); also: nearly all actives have a fitted effect of over 40% in size
# Summary of the method: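 VM7Luc4E2, 4,000 cells/well, phenol red-free medium + 10% charcoal-stripped FBS; 24 hr plating; cpd + 0.1 nM E2 final, 22 hr 37C/5% CO2; CellTiter-Fluor 30 min, fluorescence.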
# [2] = qHTS assay to identify small molecule antagonists of the androgen receptor (AR) signaling pathway using the MDA cell line in the presence of 0.5 nM R1881 - cell viability counter screen (AID 1259242); also: nearly all actives have a fitted effect of over 45% in size
# Summary of the method: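 MDA-kb2 cells (human breast carcinoma, stably carrying MMTV-luciferase reporter) were exposed to compounds with 0.5 nM R1881 (final) for 16 hr at 37C, 0% CO2; viability then read as live-cell protease fluorescence (CellTiter-Fluor, 30 min) in the same wells.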
# [3] = molecular target: Androgen receptor (Homo sapiens) (UniProt P10275); experiment: qHTS assay to identify small molecule antagonists of the androgen receptor (AR) signaling pathway using the MDA cell line in the presence of 0.5 nM R1881 (AID 1259243); also: nearly all actives have a fitted effect of over 50% in size; also: potency is read from the fitted curve at half-maximal effect
# Summary of the method: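 MDA-kb2 human breast carcinoma cells carrying an MMTV-luciferase reporter (AR- and GR-responsive) were plated, rested 5 hr at 37C, dosed with compounds, then stimulated with 0.5 nM R1881 (final) for 16 hr; luminescence was read after ONE-Glo.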
# [4] = molecular target: Estrogen receptor (Homo sapiens) (UniProt P03372); experiment: qHTS assay to identify small molecule antagonists of the estrogen receptor alpha (ER-alpha) signaling pathway using the BG1 cell line in the presence of 0.1 nM 17-beta-estradiol (AID 1259244); also: nearly all actives have a fitted effect of over 50% in size; also: potency is read from the fitted curve at half-maximal effect
# Summary of the method: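 VM7Luc4E2 cells (endogenous full-length ER-alpha, stable 4xERE-luciferase) were grown 5 days in phenol red-free medium with charcoal-stripped FBS, then exposed 22 h at 37C to compounds plus 0.1 nM (final) 17beta-estradiol; ONE-Glo luminescence read-out.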
# [5] = qHTS assay to identify small molecule phospholipidosis (PLD) inducers (AID 1259344; active = well fitted curve in the direction sought with a large enough effect; an effect the other way counts as inactive or inconclusive)
# Summary of the method: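 HepG2 cells grown on collagen I take up LipidTOX Red while exposed to compound for 24 h; after fixation they are imaged at 20x and pit metrics are extracted.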
# [6] = qHTS assay to identify small molecule HDAC inhibitors (AID 1259364); also: top concentration of the series differs between compounds; nearly all actives have a fitted effect of over 45% in size
# Summary of the method: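 Wild-type HCT-116 cells were plated overnight, exposed to compounds for 2 h at 37 °C, then given HDAC-Glo class I/II luminogenic reagent for 30 min at room temperature before luminescence was read.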
# [7] = qHTS assay to identify small molecule HDAC inhibitors - cell viability counter screen (AID 1259365); also: series mostly up to about 92 µM; nearly all actives have a fitted effect of over 50% in size
# Summary of the method: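 Luminescence from CellTiter-Glo, developed 30min at room temperature, reports viability of wild-type HCT-116 cells treated 2hr with compounds at 37 C and 5% CO2 after overnight plating.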
# [8] = qHTS assay to identify small molecule agonists of the sonic hedgehog signaling (Shh) pathway - cell viability counter screen (AID 1259366); also: nearly all actives have a fitted effect of over 50% in size
# Summary of the method: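 Cytotoxicity counter screen run in the same wells as the Shh reporter assay. NIH/3T3 cells carrying a Gli1 response element–driven luciferase were treated with DMSO-dissolved compounds for 24hr, and live-cell protease activity was measured with CellTiter-Fluor.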
# [9] = qHTS assay to identify small molecule antagonists of the sonic hedgehog signaling (Shh) pathway - cell viability counter screen (AID 1259367); also: nearly all actives have a fitted effect of over 55% in size
# Summary of the method: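 After a 4 hr settling period, 3T3 Gli1-Luc cells were treated with DMSO-dissolved chemicals and conditioned medium, kept 24 hr at 37C in 5% CO2, and assayed for viability by CellTiter-Fluor fluorescence following 1 hr reagent incubation.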
# [10] = qHTS assay to identify small molecule agonists of the sonic hedgehog signaling (Shh) pathway (AID 1259368; calls by dose curve; also: series mostly up to about 92 µM; nearly all actives have a fitted effect of over 15% in size)
# Summary of the method: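 NIH/3T3-derived 3T3Gli1-Luc cells carrying a stably integrated Gli1 response element–firefly luciferase reporter were plated, left 4 hr at 37 C, then given compounds in DMSO for 24 hr. Luminescence was read 30 min after adding luciferase reagent.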
# [11] = qHTS assay to identify small molecule antagonists of the sonic hedgehog signaling (Shh) pathway (AID 1259369; calls by dose curve; also: nearly all actives have a fitted effect of over 45% in size)
# Summary of the method: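 NIH/3T3-derived 3T3Gli1-Luc cells with stably integrated Gli1-Luc reporter were preincubated 4hr at 37 C, then given compounds in DMSO plus Shh conditioned medium and incubated 24hr. Firefly luciferase luminescence read after 30min reagent at room temperature.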
# [12] = molecular target: Estrogen receptor beta (Homo sapiens) (UniProt Q92731); experiment: qHTS assay to identify small molecule agonists of the estrogen receptor beta (ER-beta) signaling pathway (AID 1259377; active = well fitted activation curve with a large enough effect in the signal ratio in the repeat runs, not every such curve was filed as active; the % refers to the signal ratio)
# Summary of the method: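 HEK293T ER-beta-UAS-bla; 2% charcoal-stripped FBS; cells pre-incubated 6 hr, compound 16 hr, 37C/5% CO2; LiveBLAzer B/G FRET substrate 2 h RT; fluorescence intensity read.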
# [13] = molecular target: Estrogen receptor beta (Homo sapiens) (UniProt Q92731); experiment: qHTS assay to identify small molecule antagonists of the estrogen receptor beta (ER-beta) signaling pathway (AID 1259378; active = well fitted inhibition curve with a large enough effect in the signal ratio in the repeat runs, not every such curve was filed as active; the % refers to the signal ratio)
# Summary of the method: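 ER-beta-UAS-bla HEK293T (GripTite) cells in 2% charcoal-stripped FBS medium were preincubated 6 hr at 37C, dosed with compound, then stimulated with 1 nM E2 (final) for 16 hr; beta-lactamase reporter read by B/G FRET fluorescence after 2 hr substrate loading.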
# [14] = qHTS assay to identify small molecule agonists of the androgen receptor (AR) signaling pathway in the presence of an antagonist - cell viability counter screen (AID 1259379); also: series mostly up to about 92 µM; nearly all actives have a fitted effect of over 25% in size
# Summary of the method: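 MDA-kb2 human breast carcinoma cells (stable MMTV-luciferase, AR/GR responsive) were seeded 3,000 cells/well, pre-incubated 5 hr at 37C without CO2, then given 3.0uM nilutamide and compounds at 15 concentrations for 16 hr. Viability was read by CellTiter-Fluor fluorescence.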
# [15] = qHTS assay to identify small molecule agonists of the estrogen receptor beta (ER-beta) signaling pathway - cell viability counter screen (AID 1259380); also: nearly all actives have a fitted effect of over 30% in size
# Summary of the method: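 ER-beta-UAS-bla HEK293T cells in medium with 2% charcoal-stripped FBS were preincubated 6 hr at 37C, dosed with compound in DMSO for 16 hr, then after the bla read, CellTiter-Glo was added for 30 min at room temperature; luminescence recorded.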
# [16] = qHTS assay to identify small molecule antagonists of the estrogen receptor beta (ER-beta) signaling pathway - cell viability counter screen (AID 1259382); also: series mostly up to about 92 µM; nearly all actives have a fitted effect of over 55% in size
# Summary of the method: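 ER-beta-UAS-bla HEK293T cells (2,000/well, 2% charcoal-stripped FBS) were pre-incubated 6 hr at 37C, then given compound plus 1nM final 17-beta-estradiol for 16 hr. Viability was read in the same wells by CellTiter-Glo luminescence after 30 min at room temperature.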
# [17] = molecular target: Estrogen receptor (Homo sapiens) (UniProt P03372); experiment: qHTS assay to identify small molecule agonists of the estrogen receptor alpha (ER-alpha) signaling pathway in the presence of an antagonist (AID 1259383; calls by dose curve; also: top concentration of the series differs between compounds; nearly all actives have a fitted effect of over 15% in size)
# Summary of the method: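 VM7Luc4E2 cells (endogenous full-length ER-alpha, 4×ERE-luciferase) were precultured 5 days in phenol red-free medium with 10% charcoal-stripped FBS, given 10.0nM ICI-182,780 (final), then treated with compounds at 15 concentrations for 22hr at 37C; luminescence read with ONE-Glo.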
# [18] = qHTS assay to identify small molecule agonists or antagonists of the thyroid stimulating hormone receptor (TSHR) signaling pathway - wild type cell line counter screen (AID 1259384; calls by dose curve)
# Summary of the method: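 Wild-type HEK293 cells were plated 18 h at 37 C/5% CO2, pin-dosed with compound plus Ro20-1724 medium, held 30 min at room temperature, then given cAMP-d2 and anti-cAMP-cryptate; fluorescence was read after 1 h. Fifteen concentrations, triplicate.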
# [19] = molecular target: Thyrotropin receptor (Homo sapiens) (UniProt P16473); experiment: qHTS assay to identify small molecule antagonists of the thyroid stimulating hormone receptor (TSHR) signaling pathway (AID 1259385; calls by dose curve; also: nearly all actives have a fitted effect of over 20% in size)
# Summary of the method: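 TSHR-HEK293 cells were plated and held 18 h at 37C/5% CO2, then given compound plus Ro20-1724 and stimulated with TSH at 1.5 ng/mL final. After 30 min at room temperature, cAMP was detected with cAMP-d2/anti-cAMP-cryptate (1 h) by fluorescence.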
# [20] = molecular target: Androgen receptor (Homo sapiens) (UniProt P10275); experiment: qHTS assay to identify small molecule agonists of the androgen receptor (AR) signaling pathway in the presence of an antagonist (AID 1259381; calls by dose curve; also: nearly all actives have a fitted effect of over 15% in size)
# Summary of the method: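 MDA-kb2 human breast carcinoma cells carrying an MMTV-luciferase reporter (AR- and GR-responsive) were treated with compounds at 15 concentrations plus 3.0uM final nilutamide for 16hr at 37C without CO2; luminescence was read after ONE-Glo addition.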
# Chain of Estrogen receptor beta (Homo sapiens) (Q92731 whole entry, looked up): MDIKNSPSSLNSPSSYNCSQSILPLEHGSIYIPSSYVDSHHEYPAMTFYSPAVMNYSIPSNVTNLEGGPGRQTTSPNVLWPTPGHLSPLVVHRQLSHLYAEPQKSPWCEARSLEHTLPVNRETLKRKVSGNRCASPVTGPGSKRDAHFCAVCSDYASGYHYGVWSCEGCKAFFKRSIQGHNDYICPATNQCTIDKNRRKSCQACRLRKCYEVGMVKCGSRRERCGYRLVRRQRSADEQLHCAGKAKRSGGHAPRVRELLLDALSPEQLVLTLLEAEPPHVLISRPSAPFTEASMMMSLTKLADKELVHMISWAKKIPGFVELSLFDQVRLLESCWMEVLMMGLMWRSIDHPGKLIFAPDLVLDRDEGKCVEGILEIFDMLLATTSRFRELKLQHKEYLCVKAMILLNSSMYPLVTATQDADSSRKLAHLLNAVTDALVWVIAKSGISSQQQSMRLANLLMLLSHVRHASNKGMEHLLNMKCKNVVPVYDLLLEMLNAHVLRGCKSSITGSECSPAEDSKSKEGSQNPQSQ
# Chain of Thyrotropin receptor (Homo sapiens) (P16473 whole entry, looked up): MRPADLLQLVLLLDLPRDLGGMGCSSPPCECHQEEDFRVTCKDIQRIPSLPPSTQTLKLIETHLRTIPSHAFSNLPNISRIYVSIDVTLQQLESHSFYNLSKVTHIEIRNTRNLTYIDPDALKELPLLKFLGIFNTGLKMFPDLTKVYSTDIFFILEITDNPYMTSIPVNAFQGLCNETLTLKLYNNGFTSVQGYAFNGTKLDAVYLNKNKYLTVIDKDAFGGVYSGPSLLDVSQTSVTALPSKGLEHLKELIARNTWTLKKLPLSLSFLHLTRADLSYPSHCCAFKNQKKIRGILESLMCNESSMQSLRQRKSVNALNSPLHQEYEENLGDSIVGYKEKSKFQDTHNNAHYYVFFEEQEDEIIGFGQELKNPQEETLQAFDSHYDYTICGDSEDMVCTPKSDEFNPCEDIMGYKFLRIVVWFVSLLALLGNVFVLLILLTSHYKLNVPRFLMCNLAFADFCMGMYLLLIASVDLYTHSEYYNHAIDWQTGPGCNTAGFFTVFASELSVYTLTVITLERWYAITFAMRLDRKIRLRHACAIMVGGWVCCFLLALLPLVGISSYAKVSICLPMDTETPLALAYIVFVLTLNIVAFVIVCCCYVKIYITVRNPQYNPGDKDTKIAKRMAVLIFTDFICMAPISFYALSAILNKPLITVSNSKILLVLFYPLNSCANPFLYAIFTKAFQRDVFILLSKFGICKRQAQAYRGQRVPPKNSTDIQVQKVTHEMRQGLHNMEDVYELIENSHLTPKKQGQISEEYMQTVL
# Chain of Estrogen receptor (Homo sapiens) (P03372 whole entry, looked up): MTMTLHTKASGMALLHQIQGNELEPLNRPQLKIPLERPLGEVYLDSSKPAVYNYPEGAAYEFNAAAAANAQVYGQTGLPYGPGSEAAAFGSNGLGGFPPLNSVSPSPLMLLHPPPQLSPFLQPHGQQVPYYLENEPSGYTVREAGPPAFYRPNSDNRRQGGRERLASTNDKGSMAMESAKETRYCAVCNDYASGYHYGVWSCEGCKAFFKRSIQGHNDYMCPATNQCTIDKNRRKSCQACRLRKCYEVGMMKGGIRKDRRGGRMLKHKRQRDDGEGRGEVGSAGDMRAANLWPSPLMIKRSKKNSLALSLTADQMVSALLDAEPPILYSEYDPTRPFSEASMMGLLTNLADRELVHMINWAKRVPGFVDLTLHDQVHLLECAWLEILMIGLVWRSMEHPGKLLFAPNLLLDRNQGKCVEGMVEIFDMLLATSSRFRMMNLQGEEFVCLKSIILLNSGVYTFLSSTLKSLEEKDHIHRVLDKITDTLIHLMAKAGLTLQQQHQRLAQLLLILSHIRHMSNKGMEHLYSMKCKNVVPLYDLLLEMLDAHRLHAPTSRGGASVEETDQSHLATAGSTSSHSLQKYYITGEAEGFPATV
# Chain of Androgen receptor (Homo sapiens) (P10275 whole entry, looked up): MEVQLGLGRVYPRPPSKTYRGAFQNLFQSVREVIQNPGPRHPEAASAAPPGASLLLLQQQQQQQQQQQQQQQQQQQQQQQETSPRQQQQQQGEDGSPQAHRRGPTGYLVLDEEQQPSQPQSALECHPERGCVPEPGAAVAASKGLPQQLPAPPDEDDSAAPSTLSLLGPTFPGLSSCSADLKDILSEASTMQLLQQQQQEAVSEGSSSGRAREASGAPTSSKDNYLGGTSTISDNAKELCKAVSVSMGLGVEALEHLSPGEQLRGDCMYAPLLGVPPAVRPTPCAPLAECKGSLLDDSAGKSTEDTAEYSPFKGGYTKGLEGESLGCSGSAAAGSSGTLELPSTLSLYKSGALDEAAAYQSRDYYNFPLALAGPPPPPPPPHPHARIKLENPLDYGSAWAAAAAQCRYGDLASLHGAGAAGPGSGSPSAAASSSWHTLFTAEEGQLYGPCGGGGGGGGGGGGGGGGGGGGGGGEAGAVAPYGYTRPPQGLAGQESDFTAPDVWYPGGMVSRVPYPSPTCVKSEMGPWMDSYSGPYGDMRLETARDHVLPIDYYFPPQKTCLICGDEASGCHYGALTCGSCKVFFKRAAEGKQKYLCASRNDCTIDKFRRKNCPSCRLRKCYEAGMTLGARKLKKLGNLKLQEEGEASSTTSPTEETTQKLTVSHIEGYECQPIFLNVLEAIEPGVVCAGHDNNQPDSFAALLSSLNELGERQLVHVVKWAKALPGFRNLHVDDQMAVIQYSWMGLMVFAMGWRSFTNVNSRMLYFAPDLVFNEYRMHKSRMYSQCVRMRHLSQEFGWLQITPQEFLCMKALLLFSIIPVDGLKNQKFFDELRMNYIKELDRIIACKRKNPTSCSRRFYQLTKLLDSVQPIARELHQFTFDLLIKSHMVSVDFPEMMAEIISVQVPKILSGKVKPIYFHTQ
smiles,measurement,setting,value
Nc1ccc(S(=O)(=O)Nc2ccc(Cl)nn2)cc1,Potency,[1],inactive
same,outcome,[2],inactive
same,Potency,[3],inactive
same,Potency,[4],inactive
same,outcome,[5],inactive
same,Potency,[6],inactive
same,outcome,[7],inactive
same,Potency,[8],inactive
same,Potency,[9],inactive
same,outcome,[10],inactive
same,Potency,[11],inactive
same,Potency,[12],inactive
same,outcome,[13],inactive
same,Potency,[14],inactive
same,Potency,[15],inactive
same,outcome,[16],inactive
same,outcome,[17],inactive
Oc1cn2c(n1)Nc1ccc(Cl)c(Cl)c1C2,"activity change, negative = cytotoxicity",[1],0.999% [at 19 µM]
same,"viability change, negative = cytotoxic",[2],1.91% [at 19 µM]
same,"activity, negative = inhibition",[3],16.6% [at 19 µM]
same,"activity change, negative = inhibition",[4],-26.8% [at 19 µM]
same,outcome,[5],inactive
same,"activity change, negative = inhibition",[6],-1.7% [at 19 µM]
same,"activity change, negative = cytotoxicity",[7],1.3% [at 19 µM]
same,"viability change, negative = cytotoxic",[8],3.75% [at 19 µM]
same,"viability change, negative = cytotoxic",[9],-4.16% [at 19 µM]
same,activity change,[10],-0.534% [at 18.9 µM]
same,"activity change, negative = inhibition",[11],-20% [at 19 µM]
same,activation,[12],-3.28% [at 19 µM]
same,"activity, negative = inhibition",[13],0.533% [at 19 µM]
same,"activity change, negative = cytotoxicity",[14],0.214% [at 19 µM]
same,"activity change, negative = cytotoxicity",[15],8.72% [at 19 µM]
same,activation,[17],-1.28% [at 19 µM]
same,cAMP activity change,[18],-0.126% [at 18.9 µM]
same,"activity change, negative = inhibition",[19],-0.393% [at 19 µM]
CNC(=O)[C@H]1O[C@@H](n2cnc3c(NCc4cc(Cl)ccc4OCc4cc(C)no4)ncnc32)[C@H](O)[C@@H]1N,Potency,[1],inactive
same,outcome,[2],inactive
same,Potency,[3],inactive
same,Potency,[4],inactive
same,Potency,[6],inactive
same,outcome,[7],inactive
same,Potency,[8],inactive
same,Potency,[9],inactive
same,outcome,[10],inactive
same,Potency,[11],inactive
same,Potency,[12],inactive
same,outcome,[13],inactive
same,Potency,[14],inactive
same,Potency,[15],inactive
same,outcome,[16],inactive
same,outcome,[17],inactive
same,outcome,[18],inactive
same,outcome,[19],inactive
CC(CC=O)CCCC(C)(C)O (stereo unspecified),Potency,[1],inactive
same,outcome,[2],inactive
same,Potency,[3],inactive
same,Potency,[4],inactive
same,outcome,[5],inactive
same,Potency,[6],inactive
same,outcome,[7],inactive
same,Potency,[8],inactive
same,Potency,[9],inactive
same,outcome,[10],inactive
same,Potency,[11],inactive
same,Potency,[15],inactive
same,Potency,[20],inactive
same,outcome,[16],inactive
same,outcome,[17],inactive
same,outcome,[18],inactive
same,outcome,[19],inactive
CCN(C)C(=O)Oc1cccc([C@H](C)N(C)C)c1,Potency,[1],inactive
same,outcome,[2],inactive
same,Potency,[3],inactive
same,Potency,[4],inactive
same,outcome,[5],inactive
same,Potency,[6],inactive
same,outcome,[7],inactive
same,Potency,[8],inactive
same,Potency,[9],inactive
same,outcome,[10],inactive
same,Potency,[11],inactive
same,Potency,[12],inactive
same,outcome,[13],inactive
same,Potency,[14],inactive
same,Potency,[15],inactive
same,outcome,[16],inactive
same,outcome,[17],inactive
same,outcome,[18],inactive
same,outcome,[19],inactive
O=C(CCN1CCN(CCO)CC1)N1c2ccccc2Sc2ccc(C(F)(F)F)cc21,Potency,[1],inactive
same,outcome,[2],inactive
same,Potency,[3],inactive
same,Potency,[4],inactive
same,outcome,[5],inactive
same,Potency,[6],inactive
same,outcome,[7],inactive
same,Potency,[8],inactive
same,outcome,[10],inactive
same,Potency,[11],inactive
same,Potency,[14],inactive
same,Potency,[15],inactive
same,outcome,[16],inactive
same,outcome,[17],inactive
same,outcome,[18],inactive
same,outcome,[19],inactive
O=C(Nc1ccc(Cl)c(Cl)c1)C1CC1,Potency,[1],inactive
same,outcome,[2],inactive
same,Potency,[3],5.96 µM (active)
same,Potency,[4],26.6 µM (active)
same,outcome,[5],inactive
same,Potency,[6],inactive
same,outcome,[7],inactive
same,Potency,[8],inactive
same,Potency,[9],inactive
same,outcome,[10],inactive
same,Potency,[11],inactive
same,Potency,[12],inactive
same,outcome,[13],inactive
same,Potency,[15],inactive
same,outcome,[16],inactive
same,outcome,[17],inactive
same,outcome,[18],inactive
same,outcome,[19],inactive
CCC(C)NC(N)=O (stereo unspecified),Potency,[1],inactive
same,outcome,[2],inactive
same,Potency,[3],inactive
same,Potency,[4],inactive
same,Potency,[6],inactive
same,outcome,[7],inactive
same,Potency,[8],inactive
same,Potency,[9],inactive
same,outcome,[10],inactive
same,Potency,[11],inactive
same,Potency,[12],inactive
same,outcome,[13],inactive
same,Potency,[14],inactive
same,Potency,[15],inactive
same,outcome,[16],inactive
same,outcome,[17],inactive
same,outcome,[18],inactive
same,outcome,[19],inactive
